± gives the standard deviation of the averaged measurements. Over roughly 1,600 compounds, “normalized growth (OD600, IQM-normalized) in LPM” has its median near 1; the lowest 2% begin near 0.014. The entries come from a sample that favours the lowest values as a whole.

From the supplement of paper PMC6331611 come the findings set out here.

The experiment deals with Salmonella enterica serovar Typhimurium SL1344. Briefly: normalized growth (OD600, IQM-normalized) in LPM (fraction of plate interquartile mean); higher = more bacterial growth (less inhibition). Particulars: LPM pH 5.8; 10 µM; 16 h.
The compound `CCC(=O)OCC(=O)[C@@]1(OC(=O)CC)[C@@H](C)C[C@H]2[C@@H]3CCC4=CC(=O)C=C[C@]4(C)[C@@]3(F)[C@@H](O)C[C@@]21C` gave a normalized growth of 1.06 ± 0.047.

Compound `COc1ccc(-c2cc(C(F)F)nn2-c2ccc(S(N)(=O)=O)cc2)cc1F` showed a normalized growth of 1.01 ± 0.035.

`COc1cccc(OC)c1C(=O)N[C@@H]1C(=O)N2[C@@H]1SC(C)(C)[C@@H]2C(=O)O`: the normalized growth turned out to be 1.12 ± 0.019.

For `CCCCC(CC)COC(=O)C(C#N)=C(c1ccccc1)c1ccccc1` (configuration not stated), the normalized growth was determined as 0.82 ± 0.0086.

With `CCC[C@@H]1C[C@@H](C(=O)N[C@@H]([C@H]2O[C@H](SC)[C@H](O)[C@@H](O)[C@H]2O)[C@@H](C)O)N(C)C1`, the normalized growth was 1.096 ± 0.0085.

Compound `O=C(O)c1cn(C2CC2)c2cc(N3CCNCC3)c(F)cc2c1=O` came in with a normalized growth of 0.0145 ± 0.0063.

`CCn1cc(C(=O)O)c(=O)c2cc(F)c(N3CCNCC3)nc21`: the normalized growth came out at 0.0514 ± 0.033.

Compound `N=C(N)NCC1COC2(CCCCC2)O1` (configuration not stated) registered a normalized growth of 0.863 ± 0.015.

Compound `CC(=O)[C@H]1CC[C@H]2[C@@H]3CC=C4C[C@@H](OC(=O)CCC(=O)O)CC[C@]4(C)[C@H]3CC[C@]12C` yielded a normalized growth of 1.02 ± 0.027.

Compound `CCN(CC)CCc1nc(-c2ccccc2)no1` gave a normalized growth of 0.956 ± 0.062.

The compound `CCCCCCCCCC(=O)N[C@@H](Cc1c[nH]c2ccccc12)C(=O)N[C@@H](CC(N)=O)C(=O)N[C@@H](CC(=O)O)C(=O)N[C@@H]1C(=O)NCC(=O)N[C@@H](CCCN)C(=O)N[C@@H](CC(=O)O)C(=O)N[C@H](C)C(=O)N[C@@H](CC(=O)O)C(=O)NCC(=O)N[C@H](CO)C(=O)N[C@@H]([C@H](C)CC(=O)O)C(=O)N[C@@H](CC(=O)c2ccccc2N)C(=O)O[C@@H]1C` [DAPTOMYCIN (5 millimolar/DMSO)] gave a normalized growth of 1.02 ± 0.057.

`O=C(OC[C@H]1O[C@@H](OC(=O)c2cc(O)c(O)c(OC(=O)c3cc(O)c(O)c(O)c3)c2)[C@H](OC(=O)c2cc(O)c(O)c(OC(=O)c3cc(O)c(O)c(O)c3)c2)[C@@H](OC(=O)c2cc(O)c(O)c(OC(=O)c3cc(O)c(O)c(O)c3)c2)[C@@H]1OC(=O)c1cc(O)c(O)c(OC(=O)c2cc(O)c(O)c(O)c2)c1)c1cc(O)c(O)c(OC(=O)c2cc(O)c(O)c(O)c2)c1` gave a normalized growth of 1.08 ± 0.013.

`O=C(O)C1=C(CSc2nnnn2CS(=O)(=O)O)CS[C@@H]2[C@H](NC(=O)[C@H](O)c3ccccc3)C(=O)N12` came in with a normalized growth of 1.01 ± 0.024.

As for `CN1CCN(c2cc3c(cc2F)c(=O)c(C(=O)O)cn3-c2ccc(F)cc2)CC1`, the normalized growth is 0.0108 ± 0.00018.

`CN(C)CCN(Cc1ccccc1)c1ccccn1` returned a normalized growth of 0.906 ± 0.035.

Turning to `COc1cc(/C=C/C(=O)N2CCCCCCC2)cc(OC)c1OC`, the normalized growth stood at 0.961 ± 0.025.

`CS(=O)(=O)c1ccc(C2=C(c3ccccc3)C(=O)OC2)cc1` gave a normalized growth of 1.07 ± 0.11.

As for `CCCCCNC(=N)N/N=C/c1c[nH]c2ccc(OC)cc12`, the normalized growth is 1.09 ± 0.12.

On to `CCn1cc(C(=O)O)c(=O)c2cc(F)c(N3CCNCC3)cc21`, for which the normalized growth came to 0.0247 ± 0.0053.

Compound `CN(C)[C@@H]1C(O)=C(C(N)=O)C(=O)[C@@]2(O)C(O)=C3C(=O)c4c(O)ccc(Cl)c4[C@@H](O)[C@H]3C[C@@H]12` had a normalized growth of 0.00865 ± 0.00039.

`CN(C)c1cc(NC(=O)CNC(C)(C)C)c(O)c2c1C[C@H]1C[C@H]3[C@H](N(C)C)C(O)=C(C(N)=O)C(=O)[C@@]3(O)C(O)=C1C2=O` registered a normalized growth of 0.962 ± 0.053.

`CCCc1nc(C(C)(C)O)c(C(=O)OCc2oc(=O)oc2C)n1Cc1ccc(-c2ccccc2-c2nnn[nH]2)cc1`: the normalized growth amounted to 1.005 ± 0.0069.
